Assay [1] in a line: Nuclear factor erythroid 2-related factor 2/antioxidant responsive element (Nrf2/ARE) small molecule agonists: qHTS cell viability counter screen in human keratinocytes (AID 1919968; active means well fitted curve in the direction sought with a large enough effect in the repeat runs; an effect the other way counts as inactive or inconclusive; further: nearly all actives have a fitted effect of over 55% in size). The method in brief: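 Cytotoxicity was multiplexed with the Nrf2/ARE luciferase assay in the same wells. Stably transfected HaCaT keratinocytes were treated with test compounds for 23 h at 37 C. Cell viability was then measured by CellTiter-Fluor fluorescence.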

The nature of assay [2]: Nuclear factor erythroid 2-related factor 2/antioxidant responsive element (Nrf2/ARE) small molecule agonists: luciferase reporter gene qHTS assay in human keratinocytes (AID 1919969). Further: nearly all actives have a fitted effect of over 35% in size. Further: potency means the concentration at half of the fitted maximal effect.
For assay [3], the target named is Gonadotropin-releasing hormone receptor (Homo sapiens) (UniProt P30968). Nature of the assay: Human gonadotropin-releasing hormone receptor (GnRHR) small molecule agonists, calcium flux assay in GnRHR-HEK293 cells (AID 1920063). Further: nearly all actives have a fitted effect of over 35% in size. The method in brief: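 Agonist activity was measured as intracellular calcium flux in HEK293 cells engineered to stably express human GnRHR. After dye loading for 1 hour at 37 C, compounds in DMSO were added and fluorescence was followed for 3 minutes.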
Sequence of Gonadotropin-releasing hormone receptor (Homo sapiens) (P30968 whole entry, looked up): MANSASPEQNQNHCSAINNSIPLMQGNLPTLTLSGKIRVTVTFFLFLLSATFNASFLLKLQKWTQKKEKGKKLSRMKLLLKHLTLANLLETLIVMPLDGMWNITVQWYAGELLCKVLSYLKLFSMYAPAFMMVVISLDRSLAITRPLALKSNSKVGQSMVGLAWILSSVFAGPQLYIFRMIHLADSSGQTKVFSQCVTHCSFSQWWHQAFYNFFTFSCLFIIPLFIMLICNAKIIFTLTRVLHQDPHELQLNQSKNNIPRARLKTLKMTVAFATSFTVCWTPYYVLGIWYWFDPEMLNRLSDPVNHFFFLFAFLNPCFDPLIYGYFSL

Assay [4] deals with KiSS-1 receptor (Homo sapiens) (UniProt Q969F8). Nature of the assay: Human kisspeptin (KISS1R) small molecule agonists, calcium flux assay in KISS1R-HEK293 cells (AID 1920064; active means well fitted curve in the direction sought with a large enough effect in the repeat runs; an effect the other way counts as inactive or inconclusive). The essentials:
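Agonist activity is monitored as intracellular calcium rise in engineered HEK293 cells carrying human KISS1R. Cells are dye-loaded for 1 h at 37 C before compound addition, and fluorescence is recorded for 3 min.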
A general note: Calcium flux is commonly read through the fluorescence of an indicator in the cells.

Assay [5] in a line: G protein-coupled receptor (GPCR) small molecule agonists, calcium flux assay: HEK293 wild type cell line counter screen (AID 1920065). The method in brief: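 Seed cells, incubate 18 h (37 C, 5% CO2); add calcium dye, 1 h at 37 C; pin-transfer compounds, ATP control or DMSO; read fluorescence 480/540 nm each second for 3 min.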
Assay [6] in a line: p53 small molecule agonists, cell-based qHTS assay with human liver microsomes (AID 1963577).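 Further: p53 response element beta-lactamase reporter cells with liver microsomes plus NADPH.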 The essentials: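 With metabolic activation: human liver microsomes (0.5 mg/mL final) plus NADPH (0.5 mg/mL final) added alongside compounds to p53RE-bla cells; 16 h 37 C exposure; beta-lactamase read by LiveBLAzer fluorescence.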
(In general: In qHTS, concentration-response curves come from the screen itself.)

The nature of assay [7]: p53 small molecule agonists, cell-based qHTS assay with rat liver microsomes (AID 1963578). The essentials:
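Metabolic activation by rat liver microsomes and NADPH, each 0.5 mg/mL final, added right after compounds to p53RE-bla reporter cells (4,000/well, plated 5 h earlier). 16 h at 37 C, then LiveBLAzer substrate for 2 h at room temperature in the dark; fluorescence read-out.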

Assay [8] can be described thus: p53 small molecule agonists, cell-based qHTS assay with human liver microsomes: qHTS cell viability counter screen (AID 1963579). Further: nearly all actives have a fitted effect of over 45% in size. The method in brief:
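Metabolic activation used human liver microsomes and NADPH, both 0.5 mg/mL final, over 16 hours at 37 C on p53RE-bla cells (4,000/well). Cytotoxicity measured by CellTiter-Glo luminescence, 30 min at room temperature.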

Assay [9] can be described thus: p53 small molecule agonists, cell-based qHTS assay with rat liver microsomes: qHTS cell viability counter screen (AID 1963580). Further: nearly all actives have a fitted effect of over 45% in size. The essentials:
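Cytotoxicity counter screen: intracellular ATP read by CellTiter-Glo luminescence in the p53 reporter wells. HCT-116 p53RE-bla cells were treated for 16 h at 37 C alongside rat liver microsomes and NADPH, each 0.5 mg/mL final.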

Assay [10] can be described thus: p53 small molecule agonists, cell-based qHTS assay: qHTS cell viability counter screen (AID 1963581). Further: nearly all actives have a fitted effect of over 45% in size. The essentials: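 Viability was counter-screened in parallel with the p53 agonist reporter by measuring intracellular ATP luminescence in the same HCT-116 p53RE-bla wells after 16 h compound treatment at 37 C.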
Assay [11] is described as follows: p53 small molecule agonists, cell-based qHTS assay (AID 1963582; active means well fitted activation curve with a large enough effect in the signal ratio in the repeat runs, not every such curve was filed as active; the % refers to the signal ratio). The essentials: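 Cells carrying a p53-responsive bla reporter are treated with test compounds for 16 h at 37 C; beta-lactamase activity is then detected with LiveBLAzer B/G FRET substrate after 2 h at room temperature.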
For assay [12], the target named is 5-hydroxytryptamine receptor 2A (Homo sapiens) (UniProt P28223). Nature of the assay: 5-hydroxytryptamine receptor 2A (HTR2A) small molecule antagonists, cell-based qHTS assay (AID 1963586). Further: nearly all actives have a fitted effect of over 45% in size. The method in brief: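 CHO cells stably expressing human HTR2A were plated for 18 h at 37 C, then loaded with calcium dye for 1 h. Compounds were preincubated 5 min at room temperature before DOI (4 nM solution) was added. Kinetic fluorescence was read for 3 min.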
Sequence of 5-hydroxytryptamine receptor 2A (Homo sapiens) (P28223 whole entry, looked up): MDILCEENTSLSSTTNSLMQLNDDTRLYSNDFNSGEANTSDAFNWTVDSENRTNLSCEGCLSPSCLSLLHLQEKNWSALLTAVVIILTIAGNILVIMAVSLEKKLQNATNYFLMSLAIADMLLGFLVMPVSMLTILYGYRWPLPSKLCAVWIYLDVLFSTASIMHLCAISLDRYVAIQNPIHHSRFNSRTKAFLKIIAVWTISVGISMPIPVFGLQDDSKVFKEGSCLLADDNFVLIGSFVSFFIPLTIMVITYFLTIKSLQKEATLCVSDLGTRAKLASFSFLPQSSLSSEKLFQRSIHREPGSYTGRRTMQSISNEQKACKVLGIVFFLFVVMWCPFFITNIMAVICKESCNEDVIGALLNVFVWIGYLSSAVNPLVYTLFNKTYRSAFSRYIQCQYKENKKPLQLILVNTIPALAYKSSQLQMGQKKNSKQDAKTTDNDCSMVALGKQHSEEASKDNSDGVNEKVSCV

For assay [13] the target is unchanged. Nature of the assay: 5-hydroxytryptamine receptor 2A (HTR2A) small molecule agonists, cell-based qHTS assay (AID 1963587). Further: nearly all actives have a fitted effect of over 30% in size. The method in brief: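 Kinetic calcium-flux fluorescence (2 min, 1 sec intervals) after compound addition in agonist mode. HTR2A-CHO cells were cultured 18 h, then dye-loaded 1 h at 37 C.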
The target in assay [14] is Muscarinic acetylcholine receptor M1 (Homo sapiens) (UniProt P11229). Nature of the assay: Cholinergic receptor muscarinic 1 (CHRM1) small molecule antagonists, cell-based qHTS assay (AID 1963588). Further: nearly all actives have a fitted effect of over 40% in size. The essentials: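 Compounds were tested at 15 concentrations in three independent runs. Dye-loaded CHRM1-CHO cells were exposed 5 min at room temperature before stimulation by acetylcholine added at 50nM. Intracellular calcium was read kinetically on FDSS for 3 min.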
Sequence of Muscarinic acetylcholine receptor M1 (Homo sapiens) (P11229 whole entry, looked up): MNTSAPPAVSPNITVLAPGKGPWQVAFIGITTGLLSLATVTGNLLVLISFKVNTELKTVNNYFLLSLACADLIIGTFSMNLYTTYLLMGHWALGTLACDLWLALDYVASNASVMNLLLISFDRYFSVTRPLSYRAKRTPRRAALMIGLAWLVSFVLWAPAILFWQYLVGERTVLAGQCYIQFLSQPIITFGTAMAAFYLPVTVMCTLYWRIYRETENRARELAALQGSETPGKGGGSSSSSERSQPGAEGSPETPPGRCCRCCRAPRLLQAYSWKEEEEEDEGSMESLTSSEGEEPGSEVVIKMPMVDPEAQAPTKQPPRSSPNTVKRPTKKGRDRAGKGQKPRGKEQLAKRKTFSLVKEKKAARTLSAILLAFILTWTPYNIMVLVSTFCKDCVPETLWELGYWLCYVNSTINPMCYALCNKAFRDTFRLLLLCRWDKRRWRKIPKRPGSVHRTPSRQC

Assay [15] has the same target. As to the kind of experiment: Cholinergic receptor muscarinic 1 (CHRM1) small molecule agonists, cell-based qHTS assay (AID 1963589). Further: nearly all actives have a fitted effect of over 35% in size. The essentials: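 Cells were plated and incubated 18 h at 37 C/5% CO2, loaded with calcium dye for 1 h at 37 C, then treated with compounds in DMSO. Fluorescence was recorded kinetically at 1 sec intervals.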
A short description of assay [16]: cAMP Responsive Elements (CRE) small molecule agonists, cell-based qHTS assay (AID 1963590). The essentials:
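Cells carrying a CRE-driven beta-lactamase reporter (HEK 293T) are seeded, incubated overnight (18 h), and treated with test compounds for 3 h at 37 C; reporter activity is then detected with a FRET substrate after 2 h at room temperature.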

Assay [17] can be described thus: cAMP Responsive Elements (CRE) small molecule antagonists, cell-based qHTS assay (AID 1963591; active means well fitted inhibition curve with a large enough effect in the signal ratio in the repeat runs, not every such curve was filed as active; the % refers to the signal ratio). The method in brief: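 Cells (CRE-bla HEK 293T, DMEM with 10% dialyzed FBS and 25 mM HEPES) are seeded and incubated 18 h. Compounds are added with NKH477 agonist at 0.25 uM final for 3 h, then FRET substrate for 2 h.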
In assay [18] the target is Beta-2 adrenergic receptor (Homo sapiens) (UniProt P07550). Nature of the assay: Adrenergic beta2 receptor (ADRB2) small molecule antagonists, cell-based qHTS assay (AID 1963592). Further: series mostly up to about 92 µM; nearly all actives have a fitted effect of over 50% in size. The essentials:
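Assay format: CHO-ADRB2 cells, 18-20hr seeding at 37C/5% CO2, then compound plus 1nM isoproterenol agonist mix for 0.5hr RT. Homogeneous time-resolved fluorescence cAMP detection after 1hr, expressed as 665/615 nm ratio.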

Assay [19] has as its target D(2) dopamine receptor (Homo sapiens) (UniProt P14416). As to the kind of experiment: Dopamine D2 receptor (DRD2) small molecule agonists, cell-based qHTS assay (AID 1963594). Further: nearly all actives have a fitted effect of over 35% in size. The essentials:
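cAMP accumulation in DRD2-HEK293 cells measured by HTRF after 1 h detection; compounds added 10 min before NKH477 (200nM […]) forskolin-analogue stimulation, 30 min at room temperature, with Ro20-1724 present at 0.1 mM final.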

Assay [20] shares this target. Nature of the assay: Dopamine D2 receptor (DRD2) small molecule antagonists, cell-based qHTS assay (AID 1963595; active means well fitted inhibition curve with a large enough effect in the signal ratio in the repeat runs, with a control signal flat; the % refers to the signal ratio). The essentials:
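Human DRD2 antagonist qHTS measuring cAMP by HTRF. The cells are exposed to compound for 10 min, then to NKH477 (200 nM) and quinpirole (12 nM) for 30 min at RT, with Ro20-1724 (0.1 mM) present throughout.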

Records with an inconclusive call do not appear. Calls of active or inactive are those of the source. Unless noted, the call rests on the fitted dose curve.

Sequence of D(2) dopamine receptor (Homo sapiens) (P14416 whole entry, looked up): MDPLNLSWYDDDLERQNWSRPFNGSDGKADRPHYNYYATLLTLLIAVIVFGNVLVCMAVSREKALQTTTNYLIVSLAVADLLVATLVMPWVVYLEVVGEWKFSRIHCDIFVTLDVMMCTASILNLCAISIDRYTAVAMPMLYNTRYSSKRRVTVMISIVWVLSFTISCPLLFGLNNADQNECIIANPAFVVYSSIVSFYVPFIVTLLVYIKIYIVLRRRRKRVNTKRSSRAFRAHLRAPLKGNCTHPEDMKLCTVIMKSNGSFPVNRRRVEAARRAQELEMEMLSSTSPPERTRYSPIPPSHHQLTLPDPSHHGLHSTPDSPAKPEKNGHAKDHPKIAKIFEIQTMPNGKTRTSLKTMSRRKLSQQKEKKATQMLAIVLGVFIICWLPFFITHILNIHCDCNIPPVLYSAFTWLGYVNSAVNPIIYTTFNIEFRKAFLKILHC
Sequence of Beta-2 adrenergic receptor (Homo sapiens) (P07550 whole entry, looked up): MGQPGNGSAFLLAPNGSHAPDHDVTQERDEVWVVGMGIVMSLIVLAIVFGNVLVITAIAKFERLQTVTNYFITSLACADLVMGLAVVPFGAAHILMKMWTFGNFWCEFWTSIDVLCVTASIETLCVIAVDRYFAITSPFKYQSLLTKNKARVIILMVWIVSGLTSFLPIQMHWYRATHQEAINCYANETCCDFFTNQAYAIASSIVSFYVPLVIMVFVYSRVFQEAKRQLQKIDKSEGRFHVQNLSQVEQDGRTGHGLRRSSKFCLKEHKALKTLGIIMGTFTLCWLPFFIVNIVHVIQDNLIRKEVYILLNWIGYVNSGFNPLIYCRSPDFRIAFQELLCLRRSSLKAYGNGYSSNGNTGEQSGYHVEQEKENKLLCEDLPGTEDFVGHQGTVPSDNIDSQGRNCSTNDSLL
Sequence of KiSS-1 receptor (Homo sapiens) (Q969F8 whole entry, looked up): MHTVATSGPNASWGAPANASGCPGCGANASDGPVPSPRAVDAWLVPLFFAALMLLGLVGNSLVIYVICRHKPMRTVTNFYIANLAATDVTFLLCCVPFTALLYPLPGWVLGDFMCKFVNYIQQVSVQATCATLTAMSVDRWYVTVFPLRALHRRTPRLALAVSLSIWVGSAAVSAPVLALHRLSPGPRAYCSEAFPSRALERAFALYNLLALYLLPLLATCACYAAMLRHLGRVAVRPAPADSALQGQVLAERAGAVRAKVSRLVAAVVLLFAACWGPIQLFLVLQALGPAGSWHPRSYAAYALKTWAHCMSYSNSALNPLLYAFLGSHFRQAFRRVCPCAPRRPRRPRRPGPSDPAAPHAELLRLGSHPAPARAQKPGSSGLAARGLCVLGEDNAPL

Turning to `COC(=O)[C@@H](N)CCCN/C(N)=N/[N+](=O)[O-]`, the Potency entry in assay [1], in assay [2], in [3], in assay [4], in [5] and in assay [6] was “inactive” in each case. Also, the Potency result in assay [7], in assay [8], in assay [9], in assay [10], in assay [11] and in assay [12] was “inactive” each time. Further, the Potency result in [13], in [14], in [15], in assay [16], in assay [17] and in assay [18] was “inactive” in each case. Moreover, the Potency entry in assay [19] and in [20] was “inactive” each time.
Regarding `CCC(=O)Nc1ccc(Cl)c(Cl)c1`, the Potency result in assay [1], in assay [2], in assay [3], in [4], in assay [5] and in assay [6] was “inactive” throughout. Besides, the Potency entry in assay [7], in assay [8], in assay [9], in assay [10], in assay [11] and in [12] was “inactive” throughout. For the same compound, the Potency entry in assay [13], in [14], in [15], in assay [16], in [17] and in assay [18] was “inactive” throughout. The Potency result in assay [19] and in assay [20] was “inactive” throughout.
Consider `C=CC(C)=O`, for which the Potency result in assay [1], in assay [3], in [4], in [5], in [6] and in assay [7] was “inactive” each time. Besides, the Potency result in assay [8], in [9], in assay [10], in assay [11], in assay [12] and in [13] was “inactive” in each case. In addition, the Potency entry in [14], in assay [15], in [16], in assay [17], in assay [18] and in [20] was “inactive” in each case. In addition, the Potency in assay [2] is 5.97 µM (active).
`S=C=S`: the Potency entry in assay [1], in assay [2], in [3], in assay [4], in assay [5] and in assay [6] was “inactive” in each case. Besides, the Potency entry in assay [7], in [8], in assay [9], in assay [10], in [11] and in assay [12] was “inactive” in each case. Further, the Potency entry in assay [13], in [14], in assay [15], in assay [16], in assay [17] and in [18] was “inactive” in each case. The Potency result in assay [19] and in assay [20] was “inactive” in each case.
As for `N#CC(Cl)Cl`, the Potency entry in assay [1], in assay [3], in assay [4], in assay [5], in assay [6] and in [7] was “inactive” in each case. The Potency result in assay [8], in assay [9], in assay [10], in assay [11], in assay [12] and in assay [13] was “inactive” in each case. In addition, the Potency result in assay [14], in [15], in assay [16], in [17], in assay [18] and in assay [20] was “inactive” throughout. The Potency in assay [2] was 59.5 µM (active).
Take `O=NN1CCCCCC1`: the Potency result in assay [1], in [2], in assay [3], in assay [4], in assay [5] and in assay [6] was “inactive” in each case. The Potency entry in [7], in assay [8], in assay [9], in assay [10], in assay [11] and in [12] was “inactive” each time. The Potency entry in [13], in assay [14], in assay [15], in assay [16], in assay [17] and in [18] was “inactive” each time. For the same compound, the Potency entry in assay [19] and in assay [20] was “inactive” throughout.
Take `O=NN1CCCCC1`: the Potency result in assay [1], in assay [2], in [3], in [4], in [5] and in assay [6] was “inactive” throughout. In addition, the Potency entry in assay [7], in [8], in assay [9], in assay [10], in assay [11] and in [12] was “inactive” throughout. Moreover, the Potency entry in assay [13], in assay [14], in assay [15], in [16], in assay [17] and in [18] was “inactive” in each case. Also, the Potency entry in assay [19] and in [20] was “inactive” in each case.

The values above are taken from PubChem BioAssay (Tox21).
